Screening results: PubChem BioAssay, University of Pittsburgh Molecular Library Screening Center
This excerpt belongs to a sample that is enriched for hits.
HIV RNase H inh-1 – blocks HIV-1 RNase H cleavage of RNA/DNA duplex; P04585; RT-RNase H RNA/DNA duplex cleavage, fluorescence; inhibition, % at 10 µM; 65,000 tested, 1.9% active; in the data active = inhibition above about 50%
HIV RNase H inh-2 – confirmation of HIV-1 reverse transcriptase RNase H inhibitors; shares compounds with HIV RNase H inh-1; Recombinant RT RNase H, fluorescent RNA/DNA duplex cleavage; inhibition, % at 10 µM; 1,000 tested, 39% active; in the data active = inhibition above about 48%; inconclusive = no clear call, values can overlap the other calls
Large screens that a line does not name were inactive (follow-up assays come after a bar, where shown).

O=C(CSc1ccccc1)Nc1cccnc1	none
CCc1ccccc1NC(=O)CSc1nnc(-c2ccco2)n1N	none
S=C(c1ccc(-c2ccccc2Cl)o1)N1CCOCC1	HIV RNase H inh-1 95 | HIV RNase H inh-2 51
CCOc1ncccc1C(=O)NCC1COc2ccccc2O1 (configuration not stated)	none
COc1cc2c(cc1OC)CN(C(=O)CSc1nnc(C)s1)CC2	none
O=C(CSc1n[nH]c(-c2ccncc2)n1)c1ccccc1	none
O=C(CCCn1c(SCC(=O)NC2CCCCC2)nc2ccccc2c1=O)NCC1CCCO1 (configuration not stated)	none
CCOc1cccc(-c2nnc3sc(COc4ccccc4)nn23)c1	none
Cc1oc(/N=C/c2ccc(Cl)cc2)c(C#N)c1C	none
CC1Oc2ccccc2N(CC(=O)c2ccccc2)C1=O (configuration not stated)	none
CCn1c(=O)cc(SCC(=O)N2CCN(C3CCCCC3)CC2)c2ccccc21	none
S=C(c1ccc(-c2ccc(Cl)c(Cl)c2)o1)N1CCOCC1	HIV RNase H inh-1 66 | HIV RNase H inh-2 inactive
S=C(c1ccc(Cl)cc1)N1CCOCC1	HIV RNase H inh-1 90 | HIV RNase H inh-2 58
N#Cc1c(N)oc(-c2ccco2)c1-c1ccco1	none
CCc1nnc(SCc2cn3c(C)cc(C)nc3n2)n1N	none
COc1ccccc1OCC(=O)Nc1ccc(S(=O)(=O)Nc2nc(C)cc(C)n2)cc1	none
Cc1ccc(S(=O)(=O)N2CCN(S(=O)(=O)c3ccc(C)cc3)C3OCCOC32)cc1 (configuration not stated)	none
CC1Oc2ccccc2N(Cc2ccccc2F)C1=O (configuration not stated)	HIV RNase H inh-1 89.8 | HIV RNase H inh-2 inactive
O=C(CCCn1nnc(-c2cccnc2)n1)c1ccc(F)cc1	none
Cc1nnc(NC(=O)C2CCCN(c3ncccn3)C2)s1 (configuration not stated)	none
Cc1cc(C)cc(OCC(=O)NCc2nc(-c3ccccc3)no2)c1	none
CC(C(=O)Nc1nc2ccccc2[nH]1)N1C(=O)C2CC=CCC2C1=O (configuration not stated)	none
COC(=O)c1ccc2c(=O)n(Cc3ccc4c(c3)OCO4)c(SCC(=O)N3CCCC3)nc2c1	none
O=C(c1coc(=O)c2ccccc12)N1CCN(Cc2ccccc2)CC1	none
COc1ccc(-c2oc(/N=C/N3CCOCC3)c(C#N)c2-c2ccc(OC)cc2)cc1	none
Cc1cc(C)nc(/N=c2/ssnc2Cl)c1	HIV RNase H inh-1 83.8 | HIV RNase H inh-2 inactive
Cc1cc(NS(=O)(=O)c2ccccc2)cc(Cl)c1O	HIV RNase H inh-1 78 | HIV RNase H inh-2 inactive
C=CCn1c(SCC(=O)Nc2ccccc2OC)nnc1-c1ccco1	none
Nn1c(-c2ccco2)n[nH]c1=S	none
N#Cc1c(/N=C/c2ccco2)oc(-c2ccccc2)c1-c1ccccc1	none
Cc1cc(C)cc(N(CC(=O)NC2CCC(C)CC2)S(=O)(=O)c2c(C)noc2C)c1 (configuration not stated)	none
COc1cccc(-c2cc(C(=O)Nc3cc(C)on3)no2)c1	none
Nc1nncn1C(=O)CCCOc1ccc(Cl)cc1Cl	none
O=C(CSC1=NS(=O)(=O)c2ccccc21)Nc1ccccc1	HIV RNase H inh-1 55 | HIV RNase H inh-2 inactive
COc1ccccc1-c1cc(C(=O)N2CCN(c3ccc(F)cc3)CC2)no1	HIV RNase H inh-1 72 | HIV RNase H inh-2 inactive
CCOc1ccc(C(=S)N2CCOCC2)cc1	none
Cc1nn(-c2ccccc2)c(C)c1NC(=O)c1cccs1	none
COc1ccc(-c2nnc3sc(COc4ccccc4)nn23)cc1	none
CCn1c(CNC(=O)Cc2ccc(OC)cc2)nnc1SCC(=O)Nc1nccs1	none
c1ccc(Cc2nn3c(COc4ccccc4)nnc3s2)cc1	HIV RNase H inh-1 93 | HIV RNase H inh-2 64
N#CCCN1CCN(C(=S)c2ccc(-c3cc(Cl)ccc3Cl)o2)CC1	none
CCn1c(CNC(=O)c2cccc(C)c2)nc2ccccc21	none
Clc1ccc(OCc2nnc3n2N=C(c2ccc4c(c2)OCCO4)CS3)c(Cl)c1	none
Clc1ccccc1-c1nn2c(COc3ccccc3)nnc2s1	none
COCc1n[nH]c(=S)n1-c1cccc2ccccc12	none
COc1ccc(C(=O)Nc2cccc(C)c2)cc1	none
CCOC(=O)c1c(C)oc2c1c(C=NC1CCS(=O)(=O)C1)c(O)c1ccccc12 (configuration not stated)	none
CC(C)Cn1c2c(c(O)c(C(=O)Nc3ccc(F)cc3)c1=O)CCCC2	none
Cc1ccc(NC(=O)c2cc(NC(=O)c3ccco3)ccc2N2CCOCC2)cc1	none
CCn1cc(Br)c(C(=O)Nc2ccc(C(=O)OC(C)C)cc2)n1	none
O=c1c2cc(N3CCOCC3)ccc2[nH]c(=S)n1CCCN1CCCCCC1	none
